Calls of active or inactive are those of the source. The calls were made as follows: active = hit-call score of the fitted dose curve at least 0.9, where 1 is the maximum; inactive = score below 0.9.

Read-out in the first experiment: Monocyte Chemoattractant Protein-1 (MCP1), CCL2 (gene 6347)
Kind of experiment: BSK_3C_MCP1: BioMAP Diversity Plus: 3C Assay for Monocyte Chemoattractant Protein-1 (MCP1) Biomarker Activity (AID 2283017). As to conditions: primary human endothelial cells (HUVEC); actives raise or lower the signal. In short, it runs like this: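 Endothelial cells from human umbilical vein are dosed with chemical, cultured 24 h, then assayed for MCP-1 by ELISA; both increases and decreases are modelled against DMSO controls.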
Turning to `C=CCCCCCCCCCCCC`, the outcome was inactive.
Regarding `CCCCc1nc2cccnc2n1Cc1ccc(-c2ccccc2-c2nnn[nH]2)cc1`, the outcome was inactive.
Same read-out and setting: in the case of `S=c1[nH]c2ccccc2s1` it was “inactive”.
`CC(=O)O`: the result was inactive.
On the same count and under the same terms, the same measure for `O=C1CCCCC1`: “inactive”.
Consider `CCc1nc(N)nc(N)c1-c1ccc(Cl)cc1`, for which the outcome was inactive.
Still for that read-out and setting: the same measure for `c1ccc2occc2c1`: “inactive”.
As usually defined, the AC50 is the concentration giving half of the maximal activity seen. With `COc1ccc(OC(F)(F)F)cc1CN[C@H]1CCCN[C@H]1c1ccccc1`, the AC50 is 20 µM (active).
With `NC=O`, the outcome was inactive.
Still for that read-out and setting: in the case of `CC(C)(C)c1ccccc1` it was “inactive”.
On the same count and under the same terms, in the case of `O=C(NS(=O)(=O)/C=C/c1cccs1)c1ccc(F)cc1Br` it was “inactive”.
For `CCCCCCCCCC[N+](C)(C)[O-]`, the result was inactive.
Still for that read-out and setting: in the case of `CC1(C)C(=O)NC(=O)N1CO` it was “inactive”; in that of `NC1CCCCC1`, “inactive”.
Regarding `Cc1cn([C@H]2C=C[C@@H](CO)O2)c(=O)[nH]c1=O`, the result was inactive.
Still for that read-out and setting: the same measure for `CC(=O)OC1CC(C)OC(C)O1` (configuration not stated): “inactive”.
On the same count and under the same terms, in the case of `O=C(O)c1[nH]n(-c2ccc(S(=O)(=O)O)cc2)c(=O)c1N=Nc1ccc(S(=O)(=O)O)cc1` it was “inactive”; in that of `CC(COCC(C)OC(=O)c1ccccc1)OC(=O)c1ccccc1` (configuration not stated), “inactive”; in that of `CCCC(=O)O`, “inactive”.
Regarding `CN(C)CCCN1c2ccccc2Sc2ccc(Cl)cc21`, the AC50 was 30.4 µM (active).
Turning to `CCN(CC)CCOc1ccc(C(=C(Cl)c2ccccc2)c2ccccc2)cc1`, the half-maximal activity concentration (AC50) is 11.6 µM (active).
Consider `O=NO`, for which the result was inactive.
Still for that read-out and setting: in the case of `COC(=O)CCCC(=O)OC` it was “inactive”.
Consider `NCCOCCOCCN`, for which the outcome was inactive.
Turning to `CCc1cc(C2=C(C(=O)O)N(c3ccccc3C(F)(F)F)S(=O)(=O)c3ccccc32)cc2c1OCO2`, the outcome was inactive.
On the same count and under the same terms, the same measure for `CCCCCCC(CCCCCCCCCCC(=O)OCC(COC(C)=O)OC(C)=O)OC(C)=O` (configuration not stated): “inactive”.
Regarding `O=C(N[C@@H](c1ccccc1)[C@@H]1CCCCN1)c1cccc(C(F)(F)F)c1Cl`, the AC50 was 20 µM (active).
Still for that read-out and setting: the same measure for `Oc1ccccc1O`: 4.66 µM (active).
In the case of `Oc1ccc(O)cc1`, the outcome was inactive.

Read-out in another experiment: Monocyte Chemoattractant Protein-1 (MCP1), CCL2 (gene 6347)
Put plainly: BSK_4H_MCP1: BioMAP Diversity Plus: 4H Assay for Monocyte Chemoattractant Protein-1 (MCP1) Biomarker Activity (AID 2283018). As to conditions: primary human endothelial cells (HUVEC); actives raise or lower the signal. The method, boiled down:
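Human umbilical vein endothelial cells (4H system) dosed with chemical; MCP-1 measured by ELISA 24 h after dosing. Bidirectional curve fitting against DMSO negative control as baseline; parallel SRB total-protein staining tracks overt cytotoxicity.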
For the compound `C=CCCCCCCCCCCCC`, the outcome was inactive.
Still for that read-out and setting: in the case of `CCCCc1nc2cccnc2n1Cc1ccc(-c2ccccc2-c2nnn[nH]2)cc1` it was “inactive”.
Same read-out and setting: in the case of `S=c1[nH]c2ccccc2s1` it was “inactive”; in that of `CC(=O)O`, “inactive”.
As for `O=C1CCCCC1`, the result was inactive.
As for `CCc1nc(N)nc(N)c1-c1ccc(Cl)cc1`, the outcome was inactive.
The same measure, in the same setting: the same measure for `c1ccc2occc2c1`: “inactive”; for `COc1ccc(OC(F)(F)F)cc1CN[C@H]1CCCN[C@H]1c1ccccc1`: “inactive”.
On the same count and under the same terms, in the case of `NC=O` it was “inactive”; in that of `CC(C)(C)c1ccccc1`, “inactive”; in that of `O=C(NS(=O)(=O)/C=C/c1cccs1)c1ccc(F)cc1Br`, “inactive”.
For the compound `CCCCCCCCCC[N+](C)(C)[O-]`, the outcome was inactive.
`CC1(C)C(=O)NC(=O)N1CO`: the result was inactive.
`NC1CCCCC1`: the result was inactive.
The same measure, in the same setting: in the case of `Cc1cn([C@H]2C=C[C@@H](CO)O2)c(=O)[nH]c1=O` it was “inactive”; in that of `CC(=O)OC1CC(C)OC(C)O1` (configuration not stated), “inactive”; in that of `O=C(O)c1[nH]n(-c2ccc(S(=O)(=O)O)cc2)c(=O)c1N=Nc1ccc(S(=O)(=O)O)cc1`, “inactive”.
On the same count and under the same terms, in the case of `CC(COCC(C)OC(=O)c1ccccc1)OC(=O)c1ccccc1` (configuration not stated) it was “inactive”; in that of `CCCC(=O)O`, “inactive”.
For the compound `CN(C)CCCN1c2ccccc2Sc2ccc(Cl)cc21`, the AC50 is 4.5 µM (active).
Still for that read-out and setting: the same measure for `CCN(CC)CCOc1ccc(C(=C(Cl)c2ccccc2)c2ccccc2)cc1`: 9.04 µM (active).
As for `O=NO`, the outcome was inactive.
Take `COC(=O)CCCC(=O)OC`: the outcome was inactive.
`NCCOCCOCCN`: the result was inactive.
On the same count and under the same terms, the same measure for `CCc1cc(C2=C(C(=O)O)N(c3ccccc3C(F)(F)F)S(=O)(=O)c3ccccc32)cc2c1OCO2`: “inactive”; for `CCCCCCC(CCCCCCCCCCC(=O)OCC(COC(C)=O)OC(C)=O)OC(C)=O` (configuration not stated): “inactive”; for `O=C(N[C@@H](c1ccccc1)[C@@H]1CCCCN1)c1cccc(C(F)(F)F)c1Cl`: “inactive”.
With `Oc1ccccc1O`, the result was inactive.
Still for that read-out and setting: in the case of `Oc1ccc(O)cc1` it was “inactive”.

Read-out in a further experiment: Human Leukocyte Antigen - DR isotype (HLADR), HLA-DRA (gene 3122)
Put plainly: BSK_3C_HLADR: BioMAP Diversity Plus: 3C Assay for Human Leukocyte Antigen - DR isotype (HLADR) Biomarker Activity (AID 2283019).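 As to outcome: ELISA of cell-surface HLA-DR on HUVEC 24 h after dosing.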 As to conditions: primary human endothelial cells (HUVEC); actives raise or lower the signal. In short, it runs like this:
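Endothelial cells from human umbilical vein are treated with test chemical; after 24 h, HLA-DR levels are measured by ELISA. Data are fitted in both directions using DMSO as the baseline.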
For `C=CCCCCCCCCCCCC`, the result was inactive.
Same read-out and setting: the same measure for `CCCCc1nc2cccnc2n1Cc1ccc(-c2ccccc2-c2nnn[nH]2)cc1`: “inactive”.
With `S=c1[nH]c2ccccc2s1`, the outcome was inactive.
On the same count and under the same terms, in the case of `CC(=O)O` it was “inactive”; in that of `O=C1CCCCC1`, “inactive”.
On the same count and under the same terms, the same measure for `CCc1nc(N)nc(N)c1-c1ccc(Cl)cc1`: “inactive”; for `c1ccc2occc2c1`: “inactive”.
For `COc1ccc(OC(F)(F)F)cc1CN[C@H]1CCCN[C@H]1c1ccccc1`, the AC50 is 32.8 µM (active).
As to `NC=O`, the outcome was inactive.
Same read-out and setting: the same measure for `CC(C)(C)c1ccccc1`: “inactive”; for `O=C(NS(=O)(=O)/C=C/c1cccs1)c1ccc(F)cc1Br`: “inactive”.
In the case of `CCCCCCCCCC[N+](C)(C)[O-]`, the outcome was inactive.
Still for that read-out and setting: in the case of `CC1(C)C(=O)NC(=O)N1CO` it was “inactive”.
On the same count and under the same terms, the same measure for `NC1CCCCC1`: “inactive”; for `Cc1cn([C@H]2C=C[C@@H](CO)O2)c(=O)[nH]c1=O`: “inactive”.
Still for that read-out and setting: in the case of `CC(=O)OC1CC(C)OC(C)O1` (configuration not stated) it was “inactive”.
Regarding `O=C(O)c1[nH]n(-c2ccc(S(=O)(=O)O)cc2)c(=O)c1N=Nc1ccc(S(=O)(=O)O)cc1`, the result was inactive.
On the same count and under the same terms, in the case of `CC(COCC(C)OC(=O)c1ccccc1)OC(=O)c1ccccc1` (configuration not stated) it was “inactive”.
On the same count and under the same terms, the same measure for `CCCC(=O)O`: “inactive”.
For `CN(C)CCCN1c2ccccc2Sc2ccc(Cl)cc21`, the AC50 was 29.1 µM (active).
In the case of `CCN(CC)CCOc1ccc(C(=C(Cl)c2ccccc2)c2ccccc2)cc1`, the AC50 is 7.41 µM (active).
`O=NO`: the outcome was inactive.
With `COC(=O)CCCC(=O)OC`, the result was inactive.
For the compound `NCCOCCOCCN`, the result was inactive.
For the compound `CCc1cc(C2=C(C(=O)O)N(c3ccccc3C(F)(F)F)S(=O)(=O)c3ccccc32)cc2c1OCO2`, the AC50 is 24.8 µM (active).
Consider `CCCCCCC(CCCCCCCCCCC(=O)OCC(COC(C)=O)OC(C)=O)OC(C)=O` (configuration not stated), for which the result was inactive.
With `O=C(N[C@@H](c1ccccc1)[C@@H]1CCCCN1)c1cccc(C(F)(F)F)c1Cl`, the AC50 is 29.2 µM (active).
Same read-out and setting: in the case of `Oc1ccccc1O` it was 5.45 µM (active); in that of `Oc1ccc(O)cc1`, 23.5 µM (active).

Source of the values: PubChem BioAssay (EPA / NIEHS).
